This note sets out measurements from PubChem BioAssay (Tox21).

Experiment [1] is described as follows: A CellTox Green Cytotoxicity Assay to monitor cytotoxicity in HepG2 cells - 8 hour (AID 1224890). Note: nearly all actives have a fitted effect of over 45% in size. An outline of the steps: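 First, HepG2 cells (600/well) mixed with reagent were plated; second, after 5 h at 37 C they received compounds via pintool; third, fluorescence was measured at 0 h through 40 h at 8 h intervals.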
Experiment [2] in a line: qHTS assay to identify small molecule antagonists of the androgen receptor (AR) signaling pathway using the MDA cell line in the presence of 0.5 nM R1881 - cell viability counter screen (AID 1259242). Note: nearly all actives have a fitted effect of over 45% in size. The gist of the method: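 qHTS format. MDA-kb2 (MMTV-luc, AR/GR responsive) + cpd + 0.5 nM R1881 final, 16 hr 37C/0% CO2 → CellTiter-Fluor 30 min → fluorescence intensity.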

In experiment [3] the target is Estrogen receptor (Homo sapiens) (UniProt P03372). The experiment is described as follows: qHTS assay to identify small molecule antagonists of the estrogen receptor alpha (ER-alpha) signaling pathway using the BG1 cell line in the presence of 0.1 nM 17-beta-estradiol (AID 1259244). Note: nearly all actives have a fitted effect of over 50% in size. The gist of the method:
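Reporter is a stably transfected luciferase under four estrogen responsive elements in VM7Luc4E2 cells expressing native full-length ER-alpha; inhibition of 0.1 nM (final) 17beta-estradiol-driven signal over 22 h is read by luminescence.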
(qHTS replaces the single test concentration by a dilution series.)

A short description of experiment [4]: qHTS assay to identify small molecule HDAC inhibitors (AID 1259364).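 Note: wild-type HCT-116 cells with endogenous class I/II HDAC activity; top concentration of the series differs between compounds; nearly all actives have a fitted effect of over 45% in size.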 An outline of the steps:
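Quantitative high-throughput format: overnight-seeded HCT-116 cells got compounds for 2 hr at 37C; HDAC-Glo I/II reagent added, 30 min RT, luminescence measured.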

Experiment [5] is described as follows: qHTS assay to identify small molecule HDAC inhibitors - cell viability counter screen (AID 1259365). Note: series mostly up to about 92 µM; nearly all actives have a fitted effect of over 50% in size. The gist of the method:
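Wild-type HCT-116 cells, 1,500/well, cultured overnight, then compound-treated 2 h at 37 C. Viability measured as ATP luminescence with CellTiter-Glo after 30 min at room temperature.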

Experiment [6] in a line: qHTS assay to identify small molecule agonists of the sonic hedgehog signaling (Shh) pathway - cell viability counter screen (AID 1259366). Note: nearly all actives have a fitted effect of over 50% in size. An outline of the steps:
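NIH/3T3-derived Gli1-Luc reporter cells, 2,000 per well, received compound after 4 h and were treated about 23 h at 37C. Viability measured in the same wells by CellTiter-Fluor fluorescence after 1 h.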

The nature of experiment [7]: qHTS assay to identify small molecule antagonists of the sonic hedgehog signaling (Shh) pathway - cell viability counter screen (AID 1259367). Note: nearly all actives have a fitted effect of over 55% in size. An outline of the steps: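 Viability was read by CellTiter-Fluor fluorescence in the same wells, reagent added 23 hr into compound treatment and incubated 1 hr at 37C. The 3T3 Gli1-Luc reporter cells (2,000/well) received conditioned medium after compound and ran 24 hr.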

Experiment [8] can be described thus: qHTS assay to identify small molecule agonists of the sonic hedgehog signaling (Shh) pathway (AID 1259368; calls by dose curve;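 note: NIH/3T3-derived 3T3Gli1-Luc cells carrying a stable Gli1-driven firefly luciferase reporter; series mostly up to about 92 µM; nearly all actives have a fitted effect of over 15% in size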). An outline of the steps:
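Quantitative high-throughput format using a Gli1-driven firefly luciferase reporter line derived from NIH/3T3 cells. After a 24 hr compound treatment at 37 C and 5% CO2, luminescence reported Gli1 response element activity.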

Experiment [9] is described as follows: qHTS assay to identify small molecule antagonists of the sonic hedgehog signaling (Shh) pathway (AID 1259369; calls by dose curve; note: nearly all actives have a fitted effect of over 45% in size; note: potency is the fitted concentration of half-maximal effect). The gist of the method: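 Stable Gli1-Luc reporter NIH/3T3 clone; quantitative HTS in stimulated mode with conditioned medium. Luminescence measured after 24hr compound treatment at 37 C.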
For experiment [10], the target named is Estrogen receptor beta (Homo sapiens) (UniProt Q92731). Kind of experiment: qHTS assay to identify small molecule agonists of the estrogen receptor beta (ER-beta) signaling pathway (AID 1259377; active = well fitted activation curve with a large enough effect in the signal ratio in the repeat runs, not every such curve was filed as active; the % refers to the signal ratio). The gist of the method:
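ER-beta-UAS-bla HEK293T cells in medium with 2% charcoal-stripped FBS were exposed to compounds for 16 h at 37C. Beta-lactamase reporter activity was read as fluorescence after 2 h with LiveBLAzer B/G FRET substrate at room temperature.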

A short description of experiment [11]: qHTS assay to identify small molecule agonists of the androgen receptor (AR) signaling pathway in the presence of an antagonist - cell viability counter screen (AID 1259379).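 Note: MDA-kb2 human breast cancer cells carrying an MMTV luciferase reporter; series mostly up to about 92 µM; nearly all actives have a fitted effect of over 25% in size.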 The gist of the method:
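Nilutamide-containing (3.0uM final) MDA-kb2 cultures, 3,000 cells/well, were treated with compounds across 15 concentrations. After 16 hr at 37C with no CO2, cell viability was determined by CellTiter-Fluor fluorescence in the luciferase assay wells.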

A short description of experiment [12]: qHTS assay to identify small molecule agonists of the estrogen receptor beta (ER-beta) signaling pathway - cell viability counter screen (AID 1259380). Note: nearly all actives have a fitted effect of over 30% in size. An outline of the steps:
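Steps: plate ER-beta-UAS-bla HEK293T cells, rest 6 hr; add compounds in DMSO; incubate 16 hr at 37C, 5% CO2; add FRET substrate 2 hr; add CellTiter-Glo, wait 30 min at room temperature; read luminescence.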

Experiment [13] in a line: qHTS assay to identify small molecule antagonists of the estrogen receptor beta (ER-beta) signaling pathway - cell viability counter screen (AID 1259382).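 Note: HEK293T cells carrying ER-beta-UAS-bla reporter stimulated with estradiol; series mostly up to about 92 µM; nearly all actives have a fitted effect of over 55% in size.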 The gist of the method:
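Viability is scored by CellTiter-Glo luminescence (30 min, room temperature) in ER-beta-UAS-bla HEK293T wells already read for reporter fluorescence. Compound exposure lasts 16 hr at 37C alongside 1nM 17-beta-estradiol in charcoal-stripped serum medium.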

In experiment [14] the target is Androgen receptor (Homo sapiens) (UniProt P10275). The experiment is described as follows: qHTS assay to identify small molecule antagonists of the androgen receptor (AR) signaling pathway using the MDA cell line in the presence of 0.5 nM R1881 (AID 1259243). Note: potency is the fitted concentration of half-maximal effect; nearly all actives have a fitted effect of over 50% in size. An outline of the steps:
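Antagonist mode quantitative HTS in MDA-kb2 MMTV-luciferase cells, agonist R1881 at 0.5 nM final, 16 hr exposure at 37C and 0% CO2, luminescent detection.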

For experiment [15] the target is unchanged. The experiment is described as follows: qHTS assay to identify small molecule agonists of the androgen receptor (AR) signaling pathway in the presence of an antagonist (AID 1259381; calls by dose curve; note: nearly all actives have a fitted effect of over 15% in size). The gist of the method: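 Reporter-gene luminescence from MDA-kb2 cells exposed 16hr at 37C (0% CO2) to 15-point compound titrations with 3.0uM final nilutamide as AR antagonist.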

Experiment [16] can be described thus: qHTS assay to identify small molecule agonists or antagonists of the thyroid stimulating hormone receptor (TSHR) signaling pathway - wild type cell line counter screen (AID 1259384; calls by dose curve). An outline of the steps:
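Counter screen in untransfected Hek293: compounds (15-point titration, triplicate) plus phosphodiesterase inhibitor Ro20-1724 added after 18 h plating; 30 min RT. Intracellular cAMP via competitive d2/cryptate immunoassay, 1 h incubation.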

For experiment [17], the target named is Estrogen receptor (Homo sapiens) (UniProt P03372). The experiment is described as follows: qHTS assay to identify small molecule agonists of the estrogen receptor alpha (ER-alpha) signaling pathway in the presence of an antagonist (AID 1259383; calls by dose curve; note: top concentration of the series differs between compounds; nearly all actives have a fitted effect of over 15% in size). An outline of the steps: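 Readout was ERE-driven luciferase luminescence in VM7Luc4E2 cells, which express full-length ER-alpha endogenously. Compounds were tested at 15 concentrations for 22hr alongside 10.0nM ICI-182,780 (final concentration).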

Experiment [18] is described as follows: qHTS assay to identify small molecule phospholipidosis (PLD) inducers (AID 1259344; active = well fitted curve in the direction sought with a large enough effect; an effect the other way counts as inactive or inconclusive). The gist of the method:
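Phospholipid accumulation was scored by imaging: fixed, Hoechst-counterstained HepG2 cells stained with LipidTOX Red after 24 h compound exposure at 37 C. Read-outs were pit count and pit intensity per well or per cell, with amiodarone and DMSO controls.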

Experiment [19] deals with Estrogen receptor beta (Homo sapiens) (UniProt Q92731). Kind of experiment: qHTS assay to identify small molecule antagonists of the estrogen receptor beta (ER-beta) signaling pathway (AID 1259378; active = well fitted inhibition curve with a large enough effect in the signal ratio in the repeat runs, not every such curve was filed as active; the % refers to the signal ratio). The gist of the method:
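Antagonist mode: compounds added to beta-lactamase reporter HEK293T ER-beta-UAS cells stimulated with E2 (1nM final), 16 hr at 37C. LiveBLAzer B/G FRET substrate, 2 hours room temperature, fluorescence read-out.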

Structures are written as SMILES. Values joined by “and” are separate entries in the source; they are usually repeats but may differ in a detail not shown here. Equal entries are not always repeated. Inconclusive results are not listed. More than one record can exist for a structure, and the calls need not agree. Active and inactive are the calls of the source. Unless noted, calls come from the whole dose curve; as a rule, active = well fitted curve in the direction sought with a large enough effect in the repeat runs; inconclusive = weak or mixed curves; inactive = no such curve, though single readings can be large; an effect the other way counts as inactive or inconclusive.

Estrogen receptor (Homo sapiens), sequence (P03372 whole entry, looked up): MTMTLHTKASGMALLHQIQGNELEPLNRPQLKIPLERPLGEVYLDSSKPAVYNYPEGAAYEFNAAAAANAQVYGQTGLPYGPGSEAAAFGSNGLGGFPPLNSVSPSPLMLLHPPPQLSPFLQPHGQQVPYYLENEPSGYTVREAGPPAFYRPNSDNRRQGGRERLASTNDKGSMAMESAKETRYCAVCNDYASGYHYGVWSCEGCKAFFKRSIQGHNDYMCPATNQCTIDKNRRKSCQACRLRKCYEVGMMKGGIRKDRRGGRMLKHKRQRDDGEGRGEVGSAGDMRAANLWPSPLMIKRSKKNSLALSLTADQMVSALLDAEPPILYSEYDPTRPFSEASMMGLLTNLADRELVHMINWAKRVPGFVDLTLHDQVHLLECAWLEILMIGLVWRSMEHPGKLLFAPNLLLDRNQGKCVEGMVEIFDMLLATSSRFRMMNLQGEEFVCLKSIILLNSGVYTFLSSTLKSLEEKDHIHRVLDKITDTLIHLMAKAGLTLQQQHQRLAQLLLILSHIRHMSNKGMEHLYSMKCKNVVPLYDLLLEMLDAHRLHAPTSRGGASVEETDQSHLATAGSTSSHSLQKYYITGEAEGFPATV
Androgen receptor (Homo sapiens), sequence (P10275 whole entry, looked up): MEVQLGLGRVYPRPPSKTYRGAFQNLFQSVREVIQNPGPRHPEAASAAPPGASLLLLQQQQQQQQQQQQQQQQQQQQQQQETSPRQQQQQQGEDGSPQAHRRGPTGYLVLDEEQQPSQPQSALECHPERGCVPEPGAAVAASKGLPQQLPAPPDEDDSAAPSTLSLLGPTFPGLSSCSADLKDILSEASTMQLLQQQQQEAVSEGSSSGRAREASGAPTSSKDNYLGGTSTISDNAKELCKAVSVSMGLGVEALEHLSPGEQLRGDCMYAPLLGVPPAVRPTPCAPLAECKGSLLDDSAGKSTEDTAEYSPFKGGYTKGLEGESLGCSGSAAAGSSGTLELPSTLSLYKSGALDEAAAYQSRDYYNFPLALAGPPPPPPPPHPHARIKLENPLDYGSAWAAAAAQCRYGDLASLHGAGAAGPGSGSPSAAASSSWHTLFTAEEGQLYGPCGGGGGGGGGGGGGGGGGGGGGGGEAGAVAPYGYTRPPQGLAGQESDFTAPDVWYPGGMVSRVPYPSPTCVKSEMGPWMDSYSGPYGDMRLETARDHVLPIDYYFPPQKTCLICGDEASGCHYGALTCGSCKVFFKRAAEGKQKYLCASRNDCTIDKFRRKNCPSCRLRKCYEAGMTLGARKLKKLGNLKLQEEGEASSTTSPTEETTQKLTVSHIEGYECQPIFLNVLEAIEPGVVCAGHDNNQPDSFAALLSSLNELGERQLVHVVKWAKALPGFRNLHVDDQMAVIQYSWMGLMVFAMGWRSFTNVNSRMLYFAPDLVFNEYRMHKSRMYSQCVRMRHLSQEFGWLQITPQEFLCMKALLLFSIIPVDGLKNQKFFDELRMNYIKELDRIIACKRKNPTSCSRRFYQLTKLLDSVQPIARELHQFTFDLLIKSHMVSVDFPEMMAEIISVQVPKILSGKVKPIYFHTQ
Estrogen receptor beta (Homo sapiens), sequence (Q92731 whole entry, looked up): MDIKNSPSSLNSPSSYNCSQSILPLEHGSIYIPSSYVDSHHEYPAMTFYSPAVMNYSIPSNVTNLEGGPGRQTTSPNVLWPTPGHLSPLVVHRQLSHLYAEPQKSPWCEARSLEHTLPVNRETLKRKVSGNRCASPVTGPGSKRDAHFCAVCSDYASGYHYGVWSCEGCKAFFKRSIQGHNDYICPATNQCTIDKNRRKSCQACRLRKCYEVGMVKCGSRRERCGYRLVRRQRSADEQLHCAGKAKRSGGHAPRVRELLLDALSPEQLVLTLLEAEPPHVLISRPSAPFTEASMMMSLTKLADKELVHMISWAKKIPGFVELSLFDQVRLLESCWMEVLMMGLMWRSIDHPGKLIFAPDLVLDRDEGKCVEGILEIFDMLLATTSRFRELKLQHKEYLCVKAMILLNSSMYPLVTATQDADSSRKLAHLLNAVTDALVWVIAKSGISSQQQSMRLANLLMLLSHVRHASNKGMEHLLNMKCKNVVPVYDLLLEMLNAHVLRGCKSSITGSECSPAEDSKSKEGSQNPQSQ

Turning to `CC(C)OP(=O)(CP(=O)(OC(C)C)OC(C)C)OC(C)C`, the call in experiment [1], in [5], in experiment [8] and in [13] was inactive. Also, the Potency entry in experiment [2], in experiment [3], in experiment [4], in experiment [6], in experiment [7] and in experiment [10] was “inactive” in each case. Further, the Potency entry in experiment [11] and in experiment [12] was “inactive” in each case. The Potency entry in experiment [9] was “inactive and 1.19 µM (active)”.
Turning to `OCc1cccc(Oc2ccccc2)c1`, the result in experiment [1], in experiment [5], in experiment [8], in [13] and in experiment [16] was inactive. In addition, the Potency entry in experiment [2], in [4], in [6], in experiment [7], in experiment [11] and in experiment [12] was “inactive” throughout. The Potency result in experiment [15] is “inactive”. Further, the Potency in experiment [14] is 31.1 µM (active).
With `Nc1nc(N)nc(-c2ccccc2)n1`, the call in experiment [1], in [5], in [8], in [13] and in [16] was inactive. Moreover, the Potency result in experiment [2], in [3], in experiment [4], in experiment [6], in experiment [7] and in experiment [10] was “inactive” throughout. For the same compound, the Potency entry in [11], in experiment [12] and in experiment [17] was “inactive” throughout.
Take `CC(C)(Oc1ccc(CCNC(=O)c2ccc(Cl)cc2)cc1)C(=O)O`: the outcome in [1], in experiment [18], in [5], in experiment [8], in experiment [13] and in [16] was inactive. In addition, the Potency result in experiment [2], in [3], in [4], in experiment [6], in [7] and in [11] was “inactive” each time. In addition, in experiment [12], the Potency entry is “inactive”.
Consider `C=C(C)CNCC`, for which the result in [1], in [5], in experiment [8], in experiment [13] and in experiment [16] was inactive. Further, the Potency result in [4], in experiment [6], in experiment [7], in experiment [9], in [11] and in [12] was “inactive” each time.
In the case of `CCCCCCCCCCCCCCCCO`, the result in experiment [1], in experiment [18], in [5], in experiment [8], in experiment [13] and in [16] was inactive. Further, the Potency entry in experiment [2], in [3], in experiment [4], in [6], in [7] and in [9] was “inactive” each time. For the same compound, the Potency entry in [10], in experiment [11] and in [12] was “inactive” in each case.
In the case of `Brc1ccc(Br)c(Br)c1`, the call in experiment [1], in [5], in [8], in experiment [13] and in experiment [16] was inactive. The Potency result in experiment [2], in experiment [3], in experiment [4], in experiment [6], in [7] and in experiment [9] was “inactive” each time. Moreover, the Potency result in experiment [11] and in experiment [12] was “inactive” each time.
As to `C=CC(=O)OCCC(=O)O`, the call in [1], in experiment [5], in [8], in [13] and in [16] was inactive. Besides, the Potency result in experiment [2], in experiment [3], in [4], in experiment [6], in experiment [7] and in experiment [11] was “inactive” throughout. The Potency entry in experiment [12] and in [17] was “inactive” in each case.
For `O=C(O)/C=C/C(=O)O`, the result in experiment [1], in experiment [5], in experiment [8], in experiment [13] and in [16] was inactive. Moreover, the Potency entry in [4], in experiment [6], in [7], in experiment [9], in experiment [10] and in [19] was “inactive” each time. For the same compound, the Potency entry in experiment [11] and in experiment [12] was “inactive” each time.
